Screening data deposited in PubChem by several laboratories.
Rows were chosen to be rich in hits. Some 22% of all compounds tested hit in one or more screens of this group.
E-sel TNF inh: blocks E-selectin expression induced by TNF alpha; AID 1246; 120,000 tested, 0.71% active; HUVEC TNFa-induced E-selectin immunofluorescence, high content; inhibition, % at 2 µM;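 active = inhibition above the batch mean plus 3 SD, and confirmed as a hit on visual image review, cut at about 43% in these data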
CYP2C9 activ: increases human cytochrome P450 2C9 activity. recombinant CYP2C9, luciferin-H conversion, luminescence; hits give high values; factor 1 = untreated enzyme, 0 = blocked. activation factor at 5 µM. 96,000 tested, 1.4% active. AID 1024;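 active = activation factor of 2 or more for CYP2C9 at a 5 µM dose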
CYP2C9 inhib: human CYP2C9 inhibition. inhibition, % at 5 µM. AID 777. 96,000 tested, 20% active. CYP2C9 Supersomes, luciferin-H conversion, luminescence;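 active = blocking of liver enzyme CYP2C9 beyond about 50% at 5 µM, limit read from the data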
CYP2C19 inhib: human CYP2C19 inhibition; AID 778; 96,000 tested, 21% active; CYP2C19 Supersomes, luciferin-H EGE luminescence, 30 min; P33261; inhibition, % at 5 µM;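 active = CYP2C19 inhibition above a set limit at 5 µM in the primary screen, cut at about 50% in these data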
Target sequence (P33261 whole entry, looked up): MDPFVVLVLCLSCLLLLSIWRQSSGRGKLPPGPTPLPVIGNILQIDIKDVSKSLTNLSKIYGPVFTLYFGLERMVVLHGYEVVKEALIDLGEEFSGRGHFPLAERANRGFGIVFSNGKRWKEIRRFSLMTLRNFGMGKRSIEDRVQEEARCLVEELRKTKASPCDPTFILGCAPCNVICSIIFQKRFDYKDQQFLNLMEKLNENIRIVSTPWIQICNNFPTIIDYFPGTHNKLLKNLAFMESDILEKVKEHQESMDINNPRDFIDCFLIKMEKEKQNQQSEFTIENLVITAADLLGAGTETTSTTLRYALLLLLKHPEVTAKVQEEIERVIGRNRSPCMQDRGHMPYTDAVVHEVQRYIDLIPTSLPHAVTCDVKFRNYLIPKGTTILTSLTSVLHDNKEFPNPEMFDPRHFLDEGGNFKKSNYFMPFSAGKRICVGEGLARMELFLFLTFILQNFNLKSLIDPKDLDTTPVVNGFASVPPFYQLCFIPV
F-actin modifier: cytoskeleton assembly modification | HUVEC TNFa F-actin phalloidin imaging, high content | inhibition, % at 2 µM | 91,000 tested, 0.18% active;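 active = inhibition above the batch mean plus 3 SD and confirmed as a hit by visual image inspection, cut at about 30% in these data, passing the limit was not always enough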
CYP2C19 act: cytochrome P450 2C19 (human) activation | 96,000 tested, under 10 active | AID 1025 | recombinant CYP2C19, luciferin-H EGE luminescence; hits give high values; 0 = fully inhibited enzyme, 1 = untreated enzyme | activation factor at 5 µM;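 active = activation factor of at least 2 at 5 µM in the primary screen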
Hits are given with their value; 0 = inactive; - = not tested or not shown.

SMILES | E-sel TNF inh | CYP2C9 activ | CYP2C9 inhib | CYP2C19 inhib | F-actin modifier | CYP2C19 act
CC(C)N1CC(O)=C(c2nc3ccccc3[nH]2)C1=N | - | 0 | 0 | 54.5 | - | 0
COc1ccccc1Oc1nc(-c2ccccc2)cc(C)c1S(C)(=O)=O | 0 | 0 | 0 | 0 | - | 0
Cc1nc(-c2cccc(NS(=O)(=O)c3ccccc3)c2)cs1 | 0 | 0 | 77 | 97 | 0 | 0
COc1ccc(S(=O)(=O)Nc2cc(C)ccn2)cc1 | 0 | 0 | 0 | 0 | - | 0
CC(C)CNc1nc(Oc2ccc(=O)n(-c3ccccc3)n2)nc(N2CCOCC2)n1 | 0 | 0 | 0 | 0 | 0 | 0
CCOC(=O)C1CCN(c2c(N3CCCCCC3)c(=O)c2=O)CC1 | - | 0 | 0 | 0 | 0 | 0
Clc1ccc(OCc2cc(-c3ccccc3)no2)cc1Cl | 0 | 0 | 69 | 0 | 0 | 0
COc1ccc(CCC(=O)Nc2ccc(Br)cn2)cc1 | 0 | 0 | 0 | 81 | - | 0
CCOC(=O)c1c(-c2ccc(OC)cc2)nc2nonc2c1N | 0 | - | - | - | 0 | -
COc1ccc(N2CCN(C(=O)Nc3cccc(C(F)(F)F)c3)CC2)cc1 | 0 | 0 | 0 | 0 | 0 | 0
CCOC(=O)c1ccc(-n2c(=O)[nH]c3ccccc3c2=O)cc1 | 0 | 0 | 0 | 0 | 0 | 0
c1cnc(NCCNc2ncccn2)nc1 | 0 | 0 | 0 | 0 | 0 | 0
COC(=O)c1cc(NC(=O)CN(c2ccccc2OC)S(=O)(=O)c2ccccc2)ccc1Cl | 0 | 0 | 97 | 52 | 0 | 0
O=C1CC(N2CCN(c3ccc(F)cc3)CC2)C(=O)N1Cc1cccs1 (stereo not given) | 0 | 0 | 0 | 0 | - | 0
COc1cccc(C(C#N)N2CCCCC2)c1O (stereo not given) | 0 | 0 | 0 | 0 | 48 | 0
O=C(NCCCn1ccnc1)c1cnn2c1NC(c1ccccc1)CC2C(F)(F)F (stereo not given) | 0 | 0 | 97 | 85 | 0 | 0
Fc1ccc(CN2CCN(c3ncccn3)CC2)cc1 | 0 | 0 | 0 | 57 | 0 | 0
COc1ccc(N2CCN(C(c3cccc(OC)c3OC)c3nnnn3C3CCCC3)CC2)cc1 (stereo not given) | - | 0 | 73 | 80 | 0 | 0
Cc1ccc(NCCNc2ccc(C)cc2)cc1 | 0 | 0 | 0 | 100 | 0 | 0
Cc1ccc(S(=O)(=O)NC(C)(C)CSc2nnc(N)s2)cc1 | 0 | 0 | 79.9 | 99.4 | 0 | 0
O=C(NCc1ccc(Cl)cc1)c1cnn2ccccc12 | 0 | 0 | 0 | 76 | 0 | 0
CCn1c(Cc2ccccc2)nnc1SCC(=O)Nc1ccccc1F | 0 | - | - | - | - | -
COc1cc(N=c2ssnc2Cl)cc(OC)c1 | 0 | 0 | 100 | 0 | 0 | 0
O=C(COc1ccccc1)NCCc1cn2ccsc2n1 | - | 0 | 0 | 84 | 0 | 0
COC(=O)C1=C(C)NC(=O)/C1=C\c1cc(C)n(-c2ccccc2)c1C | 0 | - | - | - | - | -
SMILES | E-sel TNF inh | CYP2C9 activ | CYP2C9 inhib | CYP2C19 inhib | F-actin modifier | CYP2C19 act
COc1ccc(N(CC(=O)Nc2ccc3c(c2)OCO3)S(=O)(=O)c2ccccc2)cc1 | 0 | - | - | - | - | -
Cn1c(SCc2nc3ccccc3[nH]2)nnc1-c1cccs1 | - | 0 | 0 | 78 | 0 | 0
Cc1ccc(CNC(=O)C2CC(=O)OC23CCCC3)c(C)c1 (stereo not given) | 0 | - | - | - | 0 | -
C=CCn1c(SCC(=O)NC2CCCC2)nc2scc(-c3ccco3)c2c1=O | 0 | 0 | 92 | 87 | 0 | 0
CCCCCCCCCCNC(=O)C(=O)Nc1ccccn1 | 0 | 0 | 0 | 55 | - | 0
O=C(c1cccc(C(F)(F)F)c1)C1CCCN(Cc2ccc(OCCO)cc2)C1 (stereo not given) | 0 | - | - | - | - | -
CC(C)n1c(N2CCN(C(=O)c3cccs3)CC2)nc2ccccc21 | - | 0 | 58 | 51 | 0 | 0
COc1ccccc1NC(=S)N1CCCC1 | 0 | - | - | - | - | -
CCCOC(=O)C1=C(C)NC2=C(C(=O)CC(C)(C)C2)C1c1cccnc1 (stereo not given) | 0 | - | - | - | - | -
CCCC(=O)Nn1cnc2c(c1=O)C1(CCCC1)Cc1ccccc1-2 | 0 | 0 | 0 | 0 | 0 | 0
Cc1cccc(NC(=O)Cn2c(=O)n(CCC(=O)NC3CCCC3)c(=O)c3ccccc32)c1 | 0 | 0 | 0 | 0 | 0 | 0
CN1CCN(C(c2ccccc2)c2nnnn2Cc2ccccc2)CC1 (stereo not given) | 0 | - | - | - | 0 | -
COc1ccc(NC(=S)N(Cc2ccc(C)cc2)Cc2ccccn2)cc1 | 0 | - | - | - | - | -
O=c1c2ccccc2nc(SCCN2CCCCC2)n1CCc1ccccc1 | 0 | - | - | - | - | -
CN(Cc1ccccc1)Cc1c[nH]c2ccccc12 | 0 | 0 | 0 | 88 | 0 | 0
CS(=O)(=O)Nc1ccc(C(=O)NCCSC2CCCCC2)cc1 | 0 | 0 | 0 | 0 | 0 | 0
